Assay [1] in a line: Viability qHTS for spleen associated tyrosine kinase inhibitor (SYKi) naive MV4-11 cells (AID 1963823). Further: nearly all actives have a fitted effect of over 40% in size. The gist of the method: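 CellTiter-Glo luminescence, 10 min room-temperature incubation, gave viability. Cells: naive MV4-11 (500/well), treated 72 hr at 37 C, 5% CO2.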
(Quantitative high-throughput screening tests each substance at several concentrations.)

Assay [2] in a line: Quantitative highthroughput screen to assess conditional lethalithy of NOMO1 cells grown in RPMI1640 with untreated serum (RPMI+s) (AID 1963876). Further: nearly all actives have a fitted effect of over 35% in size.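 On Viability: 100% = DMSO wells and 0% = empty wells without cells.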 The essentials:
(§1)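 Each medium arm—HPLM with 10% dialyzed FBS, or RPMI1640 with 5 mM glucose and 10% untreated or dialyzed FBS—was screened against an 11-point, 3-fold compound titration for 48 h at 37 °C, with CellTiter-Glo luminescence as endpoint.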

A short description of assay [3]: Quantitative highthroughput screen to assess conditional lethalithy of NOMO1 cells grown in RPMI1640 with dialyzed fetal bovine serum (RPMI+ds) (AID 1963877). Further: nearly all actives have a fitted effect of over 30% in size.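 On Viability: series mostly up to about 46 µM; 100% = DMSO control wells and 0% = empty wells.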 The essentials:
as §1

A short description of assay [4]: Quantitative highthroughput screen to assess conditional lethalithy of NOMO1 cells grown in Human Plasma-Like Medium with dialyzed fetal bovine serum (HPLM+ds) (AID 1963878). Further: nearly all actives have a fitted effect of over 35% in size.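 On Viability: 100% = DMSO wells and 0% = empty wells on each plate.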 The gist of the method: as §1
Assay [5] in a line: Quantitative highthroughput screen to assess conditional lethalithy of P12 Ichikawa cells grown in RPMI1640 with dialyzed fetal bovine serum (RPMI+ds) (AID 1963880). Further: nearly all actives have a fitted effect of over 35% in size.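 On Viability: 100% = DMSO wells and 0% = empty wells on each plate.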 The note with it: Potency: P12-Ichikawa viability. The essentials:
as §1

The nature of assay [6]: Cellular viability qHTS for adrenocortical cancer (ACC) cell line NCI-H295R (AID 1963990). Further: nearly all actives have a fitted effect of over 60% in size. The gist of the method: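 Viability of NCI-H295R after 48 h of treatment (final up to 46 uM) measured through cellular ATP luminescence.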
A short description of assay [7]: Quantitative highthroughput screen to assess conditional lethalithy of P12 Ichikawa cells grown in Human Plasma-Like Medium with dialyzed fetal bovine serum (HPLM+ds) (AID 1963879). Further: nearly all actives have a fitted effect of over 35% in size. On Viability: series mostly up to about 46 µM. The note with it: Potency: viability. The essentials: as §1
Assay [8] is described as follows: Quantitative highthroughput screen to assess conditional lethalithy of P12 Ichikawa cells grown in RPMI1640 with untreated serum (RPMI+s) (AID 1963881). Further: nearly all actives have a fitted effect of over 35% in size.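 On Viability: series mostly up to about 46 µM; 100% = DMSO wells and 0% = empty wells without cells.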 The note with it: Potency: viability. The essentials: as §1
The nature of assay [9]: Quantitative highthroughput screen to assess conditional lethalithy of SEM cells grown in Human Plasma-Like Medium with dialyzed fetal bovine serum (HPLM+ds) (AID 1963882). Further: nearly all actives have a fitted effect of over 35% in size. On Viability: series mostly up to about 46 µM. The gist of the method: as §1
Assay [10] is described as follows: Quantitative highthroughput screen to assess conditional lethalithy of SEM cells grown in RPMI1640 with unreated serum (RPMI+s) (AID 1963883). Further: nearly all actives have a fitted effect of over 35% in size.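 On Viability: 100% = DMSO wells and 0% = empty wells without cells.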 The gist of the method:
as §1

Assay [11] can be described thus: Quantitative highthroughput screen to assess conditional lethalithy of SEM cells grown in RPMI1640 with dialyzed fetal bovine serum (RPMI+ds) (AID 1963884). Further: nearly all actives have a fitted effect of over 35% in size.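 On Viability: series mostly up to about 46 µM; 100% = DMSO control wells and 0% = empty wells without cells.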 The gist of the method: as §1
Assay [12] can be described thus: Cellular viability qHTS for adrenocortical cancer (ACC) cell line SW-13 (AID 1963989). Further: nearly all actives have a fitted effect of over 65% in size.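 On activity (max response): cells grown in serum-free medium with ITS supplement; on the % scale 0 is the no-effect control and ±100 the full control effect.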 The settings on record: SW-13 ACC cells viability, CellTiter-Glo, 48 h; activity (max response): active compounds read low. The essentials: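 Here, serum-free SW-13 cultures were dosed up to 46 uM. Following 48 h, ATP-dependent luminescence (CellTiter-Glo) reported viable cells, and logistic modeling produced IC50 values.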

Values joined by “and” are separate entries in the source; they are usually repeats but may differ in a detail not shown here. Equal values may be shown once. Inconclusive results are not listed. A number with no mark means an inactive call. Active and inactive are the calls of the source. The call rests on the fitted dose curve; in most records, active means well fitted curve in the direction sought with a large enough effect; inconclusive means small, poorly fitted or top-dose-only effect, or another doubt; inactive means no such curve, though single readings can be large; an effect the other way counts as inactive or inconclusive.
Potency means the concentration at half of the fitted maximal effect.

For the compound `Cc1cccc(Nc2nc(-c3ccncc3)cs2)c1`, the Potency in assay [1] was 8.2 µM (active); in assay [5], 18.7 µM (active); in assay [6], 25.1 µM (active). The Potency result in assay [2], in [3] and in [4] was “inactive” throughout.
Take `O=C1c2cccc(O)c2C(=O)c2c(O)cc(CO)cc21`: the Potency in assay [1] is 8.33 µM (active). For the same compound, the Potency entry in assay [2], in [3], in [4], in assay [7], in [5] and in [8] was “inactive” throughout. The Potency result in assay [9], in assay [10] and in assay [11] was “inactive” throughout. Besides, the activity (max response) in [12] was 13.5%.
With `N#Cc1cc(NC(=O)Nc2nnc(-c3ccncc3)s2)ccc1-c1cn[nH]c1`, the Potency result in assay [1], in assay [2], in [3], in [4], in assay [7] and in assay [5] was “inactive” throughout. Moreover, the Potency entry in assay [8], in [9], in assay [10], in assay [11] and in assay [6] was “inactive” in each case. Also, in assay [12], the activity (max response) was 13.8%.
As for `O=C1C(c2c(O)[nH]c3ccccc23)=Nc2ccccc21`, the Potency entry in assay [1], in assay [2], in [3], in assay [4], in [7] and in [5] was “inactive” each time. Moreover, the Potency result in assay [8], in [9], in assay [10], in assay [11] and in [6] was “inactive” throughout. Also, in assay [12], the activity (max response) is -5.8%.
With `Nc1nc(-c2nn(Cc3ccccc3F)c3ncccc23)nc(N)c1N1CCOCC1`, the Potency result in [1], in assay [2], in [3], in assay [4], in [7] and in assay [5] was “inactive” in each case. For the same compound, the Potency entry in assay [8], in [9], in [10], in assay [11] and in assay [6] was “inactive” in each case. Moreover, the activity (max response) in [12] was 8.84%.
With `N[C@@H](CC(=O)N1CCn2c(nnc2C(F)(F)F)C1)Cc1cc(F)c(F)cc1F`, the Potency result in [1], in assay [2], in assay [3], in [4], in assay [7] and in [5] was “inactive” throughout. For the same compound, the Potency entry in [8] and in assay [6] was “inactive” in each case. For the same compound, in [12], the activity (max response) is -2.25%.
As for `CCn1c(C(=O)N(C2CC2)C2CC2)cc2c3c(ncn3C)c(Nc3cc(C)n(C)n3)nc21`, the Potency was 1.03 µM (active) and 1.48 µM (active) in assay [1]; 20.9 µM (active) in assay [10]. For the same compound, the Potency result in [2], in assay [3], in [4], in [7], in assay [5] and in assay [8] was “inactive” throughout. Moreover, in [12], the activity (max response) is -6.84%.
Take `COc1cc2c(cc1OC)CC(=O)N(CCCN(C)C[C@H]1Cc3cc(OC)c(OC)cc31)CC2`: the Potency entry in assay [1], in assay [2], in [3], in assay [4], in [7] and in assay [5] was “inactive” in each case. Besides, the Potency entry in assay [8], in assay [9], in assay [10], in [11] and in assay [6] was “inactive” in each case. In addition, the activity (max response) in [12] is 10.3%.
Regarding `CN(C)c1cccc(-c2c3c(=O)n(-c4ccccc4Cl)[nH]c3cc(=O)n2C)c1`, the Potency entry in assay [1] and in assay [6] was “inactive” each time. The Potency in assay [2] was 0.933 µM (active); in assay [3] it was 0.831 µM (active); in assay [4], 0.588 µM (active); in assay [7] it was 0.831 µM (active); in [5] it was 1.17 µM (active); in assay [8], 1.05 µM (active). Also, the figures for the Potency in assay [9], in assay [10] and in assay [11] were 1.05 µM (active), 1.05 µM (active) and 0.831 µM (active), respectively. Moreover, in assay [12], the activity (max response) was -1.86%.
For the compound `CN1C[C@H]2c3ccccc3Oc3ccc(Cl)cc3[C@@H]2C1`, the Potency is 26.6 µM (active) in assay [1] and 23.5 µM (active) in assay [11]. Also, the Potency result in assay [2], in [3], in [4], in [7], in assay [5] and in [8] was “inactive” each time. In addition, in assay [12], the activity (max response) is -18.3%.
Take `CCN(CC)CCOc1ccc(Nc2ncc3cc(-c4c(Cl)cccc4Cl)c(=O)n(C)c3n2)cc1`: the Potency in assay [1] was 0.0661 µM (active); in [2], 2.64 µM (active); in assay [3], 2.96 µM (active); in [4], 2.64 µM (active); in assay [7], 3.72 µM (active); in assay [5], 3.32 µM (active). The Potency in assay [8] was 2.96 µM (active); in assay [9] it was 1.66 µM (active); in assay [10], 1.05 µM (active); in [11] it was 2.35 µM (active); in assay [12], 1 µM (active); in assay [6], 0.794 µM (active).
For the compound `COc1ccccc1-c1cccc(-c2c(O)c3cc(C#N)c(Cl)cc3[nH]c2=O)c1`, the Potency entry in assay [1] and in [6] was “inactive” throughout. For the same compound, the Potency in assay [2] was 17.1 µM (active); in assay [3], 19.1 µM (active); in assay [4] it was 6.79 µM (active); in assay [7] it was 4.81 µM (active); in assay [5], 8.55 µM (active); in assay [8], 10.8 µM (active). Besides, the Potency was 8.55 µM (active) in [9], 2.7 µM (active) in assay [10] and 5.4 µM (active) in assay [11]. In [12], the activity (max response) was -20.9%.
Turning to `COc1ccc(-c2nc(N3CCOCC3)c3sc(CN(C)c4ncc(C(=O)NO)cn4)cc3n2)cn1`, the Potency in assay [1] is 0.0148 µM (active); in assay [2], 0.0209 µM (active); in [3] it was 0.0235 µM (active); in assay [4] it was 0.0166 µM (active); in assay [7], 0.0209 µM (active); in [5], 0.0235 µM (active). Besides, the Potency is 0.0118 µM (active) in assay [9]; 0.0074 µM (active) in [10]; 0.0132 µM (active) in [11]; 0.355 µM (active) in [12]; 0.0891 µM (active) in assay [6].
Take `OCc1ccc(-c2nn(Cc3ccccc3)c3ccccc23)o1`: the Potency in [1] is 5.25 µM (active); in assay [2], 13.2 µM (active); in [3], 16.6 µM (active); in assay [4], 16.6 µM (active). Also, in [7], the Potency entry is “inactive”. Further, in [12], the activity (max response) is -19%.
Take `CN1CCN2c3ncccc3Cc3ccccc3C2C1` (stereo not given): the Potency result in assay [1], in [2], in assay [3], in assay [4], in assay [7] and in assay [5] was “inactive” each time. The Potency result in [8], in assay [9], in assay [10], in [11] and in assay [6] was “inactive” each time. In assay [12], the activity (max response) is -3.47%.
For `C[C@H](NC(=O)[C@@H](O)c1cc(F)cc(F)c1)C(=O)N[C@@H]1C(=O)N(C)c2ccccc2-c2ccccc21`, the Potency result in assay [1], in [2], in assay [3], in assay [4], in [7] and in [5] was “inactive” throughout. Also, the Potency entry in assay [8], in assay [9], in assay [10] and in [6] was “inactive” throughout. The activity (max response) in assay [12] is -11.3%.
For `CC(C)C(C)C=CC(C)C1CCC2C3=CC=C4CC(O)CCC4(C)C3CCC21C` (stereo not given), the Potency entry in [1], in assay [2], in assay [3], in assay [4], in assay [7] and in [5] was “inactive” throughout. The Potency entry in assay [8], in assay [9], in assay [10], in [11] and in [6] was “inactive” in each case. For the same compound, in [12], the activity (max response) was 11.2%.
